Compounds with a hit are over-represented: about 19% of the library has one in this group of screens.
TDP1 cell CPT – growth inhibition of DT40 Tdp1-/-;hTDP1 cells with camptothecin (screen for TDP1 inhibitors). chicken DT40 Tdp1-/-;hTDP1 cells + 20 nM CPT, ATP luminescence, 48 h. Potency, µM (highest dose often 46.2 µM), without a hit: at the highest dose activity change, negative = growth inhibition, actives largely listed as inhibitors. 420,000 compounds, 12% hits. AID 686979; note: nearly all actives have a fitted effect of over 55% in size
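Cell growth measured by CellTiter-Glo luminescence after a minimum 48 h, 37 C compound exposure with 20 nM CPT in Tdp1-knockout DT40 cells stably expressing hTDP1, seeded 400/well; qHTS titration format.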
RORgamma inh – blocks mouse ROR gamma transcriptional activity. P51450. 310,000 compounds, 5.4% hits. Potency, µM (doses to about 53.6 µM), for inactives: top-dose activity change, negative = inhibition, actives largely listed as inhibitors. Drosophila S2 Gal4-RORgamma UAS-luciferase reporter, 20 h; note: nearly all actives have a fitted effect of over 60% in size
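A Gal4/UAS one-hybrid system in insect cells: metallothionein-promoter Gal4–ROR gamma fusion plus Photinus luciferase reporter. Copper sulfate 700 uM final, 20 hr ambient incubation, luminescent detection after 10 min with reagent.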
TDP1 inh – TDP1 (human) enzyme inhibition. Q9NUW8. recombinant TDP1, AlphaScreen DNA substrate cleavage. Potency, µM (highest dose often 130 µM), without a hit: at the highest dose activity change, negative = inhibition, actives largely listed as inhibitors. 350,000 compounds, 0.28% hits; note: nearly all actives have a fitted effect of over 40% in size
Target sequence (Q9NUW8 whole entry, looked up): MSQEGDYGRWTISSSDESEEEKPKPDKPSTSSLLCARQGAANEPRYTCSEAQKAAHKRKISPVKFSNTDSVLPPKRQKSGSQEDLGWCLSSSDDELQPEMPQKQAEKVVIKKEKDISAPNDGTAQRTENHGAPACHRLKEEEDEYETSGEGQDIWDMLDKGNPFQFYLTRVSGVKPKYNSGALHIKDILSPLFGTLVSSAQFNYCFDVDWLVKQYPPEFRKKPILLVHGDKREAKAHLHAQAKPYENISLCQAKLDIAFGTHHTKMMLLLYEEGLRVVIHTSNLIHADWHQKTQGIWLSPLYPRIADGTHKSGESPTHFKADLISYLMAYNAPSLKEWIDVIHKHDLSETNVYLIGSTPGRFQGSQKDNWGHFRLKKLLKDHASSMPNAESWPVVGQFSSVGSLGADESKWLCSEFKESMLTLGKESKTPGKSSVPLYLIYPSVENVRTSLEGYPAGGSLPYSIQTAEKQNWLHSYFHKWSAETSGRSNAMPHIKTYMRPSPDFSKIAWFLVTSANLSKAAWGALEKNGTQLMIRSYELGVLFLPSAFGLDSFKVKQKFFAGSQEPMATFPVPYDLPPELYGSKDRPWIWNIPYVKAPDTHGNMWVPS
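Here, a 5' biotin and 3' phosphotyrosine-FITC DNA oligonucleotide reports Tdp1 activity: intact substrate bridges AlphaScreen beads, while cleavage leaves a 3' phosphate and drops signal. All incubations at room temperature.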
Gal4-VP16 FLuc – inhibits Gal4-VP16 luciferase reporter, ROR gamma counter-screen; 310,000 compounds, 3.5% hits; AID 2546; Drosophila S2 Gal4-VP16 UAS-luciferase, luminescence, 20 h; Potency, µM (titrated, usually from 53.6 µM), for the others: at the highest dose activity, negative = inhibition, usual class: inhibitors;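 note: Gal4-VP16 expression switched on by copper sulfate through the metallothionein promoter; nearly all actives have a fitted effect of over 50% in size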
DT40 TDP1 no CPT – qHTS for Inhibitors of human tyrosyl-DNA phosphodiesterase 1 (TDP1): qHTS in cells in absence of CPT | DT40 Tdp1-/- hTDP1 cells, no CPT, ATP luminescence, 48 h | Potency, µM (series often up to 46.2 µM), without a hit: at the top dose activity change, negative = growth inhibition, hits mostly inhibitors | 420,000 compounds, 15% hits | AID 686978, 2013; note: nearly all actives have a fitted effect of over 55% in size
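No-CPT arm: Tdp1-/-;hTDP1 DT40 cells (400/well) plus compounds, incubated ≥48 hr at 37 °C. Readout CellTiter-Glo luminescence.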
An asterisk follows results filed as active; ? = inconclusive; nt = no result given; [ ] = another dose, or the depositor's remark. Calls come from the whole dose curve; as a rule, active = well fitted curve in the direction sought with a large enough effect; inconclusive = small, poorly fitted or top-dose-only effect, or another doubt; inactive = no such curve, though single readings can be large; an effect the other way counts as inactive or inconclusive. % is set by controls: 0 for no effect and ±100 for the full control effect; potency is the fitted concentration of half-maximal effect.

SMILES	TDP1 cell CPT	RORgamma inh	TDP1 inh	Gal4-VP16 FLuc	DT40 TDP1 no CPT
Cc1ccc2nc(N(CCN3CCOCC3)C(=O)CCS(=O)(=O)c3ccccc3)sc2c1	11.6µM*	nt	-0.7%	nt	11.6µM*
OCCSc1ccc2nnc(-c3ccccc3)n2n1	?	nt	1.6%	nt	?
CC(C)Oc1cccc(C(=O)Nc2ccc(N3CCN(S(C)(=O)=O)CC3)cc2)c1	8.2%	-10.4%	2.9%	2.9%	-10.3%
O=C(NNS(=O)(=O)c1ccc(F)cc1)c1cc2ccccc2cc1O	-20.7%	-30.2%	nt	5.6%	-10.8%
CCOC(=O)c1cc2c(=O)n3ccccc3nc2n(CC(C)C)c1=NC(=O)c1cc2ccccc2o1	-2.1%	nt	8.8%	nt	-1.4%
CCN(CC)c1ccc(/C=N/NC(=O)c2c(Cl)c(C)nn2C)cc1	?	5.62µM*	7.9%	?	?
Cc1ccccc1NC(=O)CSc1nc(N)c2c3c(sc2n1)CSC(C)(C)C3	23.1µM*	?	2.7%	-9.8%	?
COCCCNc1oc(/C=C/c2cc(OC)c(OC)c(OC)c2)nc1C#N	?	nt	-2.3%	nt	23.1µM*
CCOc1ccc(NC(=O)N2CCN3CCCCC3C2)cc1 (stereo not given)	-1.6%	nt	-8.5%	nt	2.5%
O=C(O)C(Cc1ccc(F)cc1)c1ccccc1 (stereo not given)	-25.6%	-18.2%	nt	-6.7%	-17.7%
CCOc1ccc(NC(=O)N(Cc2c[nH]c3ccccc23)C2CCCCC2)cc1	8.2µM*	nt	2.3%	nt	18.4µM*
CCOc1ccc(-c2nc(C#N)c(N3CCN(Cc4ccccc4)CC3)o2)cc1	?	28.1%	7.8%	5.3%	11.6µM*
CNC(=O)c1ccc2nc(-c3cccc(C)c3)c(-c3cccc(C)c3)nc2c1	11.2µM*	nt	2.5%	nt	10µM*
COc1ccc(CNC(=O)C2CCC(=O)N(C3CCCCCC3)C2)c(OC)c1 (stereo not given)	16.4µM*	nt	nt	nt	8.2µM*
COc1ccc(C(CC(=O)N2CCCCC2)NC(=O)C(F)(F)F)cc1 (stereo not given)	-10.1%	-14.8%	-2.9%	13.6%	-2.1%
O=C(O)c1cc(N2CCCCC2)nc2ccccc12	-0.2%	nt	nt	nt	-17.3%
Cc1nn(-c2ccccc2)c(N2CCCC2)c1/C=N/n1cnc2scc(-c3ccccc3)c2c1=O	10µM*	-5.7%	-5.2%	1.1%	12.6µM*
Cc1ccc2nc(NCc3ccccc3)[nH]c2c1	4.11µM*	40.2%[10 µM]	0.0%	?	4.61µM*
CCCOc1cccc(C(=O)NC(=S)Nc2cccc(NC(=O)c3ccccc3Cl)c2)c1	?	?	2.3%	?	?
O=C(c1ccccc1-c1nc(-c2ccccc2Cl)no1)N1CCOCC1	2.6%	-7.4%	5.1%	-8.6%	-15.5%
O=C(NCc1cccnc1)c1cc(C2CCCCN2S(=O)(=O)c2cccs2)on1 (stereo not given)	-19.5%	nt	nt	nt	-22.5%
COc1ccc(-c2cn3c(n2)sc2cc(C(=O)NCCCc4ccccc4)ccc23)cc1	-23.4%	nt	0.0%	nt	-10.3%
COc1ccc(OC)c2sc(N3CCN(C(=O)c4ccc5ncsc5c4)CC3)nc12	-0.7%	nt	-5.7%	nt	-29.7%
Cn1ccn(CCCCCCn2ccn(C)c2=S)c1=S	-8.9%	nt	nt	nt	?
CC(C)c1ccc(NC(=O)CSc2nc(=O)[nH]c3c2CCCC3)cc1	?	nt	nt	nt	20.6µM*
SMILES	TDP1 cell CPT	RORgamma inh	TDP1 inh	Gal4-VP16 FLuc	DT40 TDP1 no CPT
COc1ccc(S(=O)(=O)Cc2ccc(C(=O)N3CCN(C4CCCCC4)CC3)o2)cc1	-22.2%	45.2%	4.9%	-0.1%	-25.9%
CCNC(=O)CSc1nc2ccccc2c(=O)n1CCCOC(C)C	-5.5%	5.4%	4.2%	-1.1%	-12.3%
O=C(CCN1CCOCC1)NNC(=O)/C(=C/c1ccccc1)NC(=O)c1ccccc1	7.1%	-16.9%	5.4%	-8.9%	4.3%
COc1ccc(CNC(=O)C2CCCN(S(=O)(=O)c3cccc4nsnc34)C2)cc1 (stereo not given)	-11.2%	32.4%	3.1%	17.4%	23.1µM*
O=C(Nc1cc(-c2nc3ccccc3o2)ccc1Cl)c1cccc2c(Cl)cccc12	?	nt	1.9%	nt	-21.7%
Cc1cc(NC(=O)c2cccc(S(=O)(=O)N(C)C)c2)n(-c2ccccn2)n1	14.6µM*	-8.1%	5.1%	1.2%	23.1µM*
CCOc1ccc(S(=O)(=O)Nc2cc(S(=O)(=O)N(CC)CC)ccc2N2CCCC2)cc1	?	?	8.5%	4.9%	?
COc1ccc(-c2cc(-c3nnc(COC(=O)C4CC4)o3)c3ccccc3n2)cc1OC	?	1.0%	-2.7%	-16.0%	9.2µM*
COc1ccc(C(C(=O)NC2CCCCC2)N(C(=O)c2sc(C)nc2C)c2ccc(OC)cc2)cc1 (stereo not given)	?	22.4%	-0.5%	-0.3%	-21.9%
Cc1c(NC(=O)c2cc(=O)[nH]c3ccccc23)c(=O)n(-c2ccccc2)n1C	1.5%	22.9%	2.0%	2.6%	23.5%
Nc1cc(=O)nc(SCC(=O)N(C2CCCCC2)C2CCCCC2)n1-c1ccccc1	?	-6.9%	7.5%	-11.4%	-18.6%
O=C(NCc1cc(F)ccc1F)C1CCC(=O)N(C2CCCCCC2)C1 (stereo not given)	18.6%	6.4%	4.3%	19.1%	?
Cc1cc2occ(CC(=O)Nc3nnc(C4CC4)s3)c2cc1C	-25.9%	0.4%	-1.0%	-21.5%	-16.4%
O=S(=O)(NCC1CCN(c2ccc(S(=O)(=O)N3CCOCC3)cc2)CC1)c1ccccc1	-22.4%	?	6.5%	-80.5%	?
Cc1cc(C)cc(NC(=S)NCc2cccs2)c1	14.6µM*	2.24µM*	2.6%	11.2µM*	?
Cc1ccc(C(=O)CSc2nnc(-c3ccco3)n2C)cc1	?	39.9%	-7.6%	?	16.4µM*
CCn1c(=O)c(C(=O)CN(C)CC(=O)Nc2ccccc2Br)c(N)n(Cc2ccccc2)c1=O	20.6µM*	nt	-5.1%	nt	18.4µM*

Bioassay records as filed in PubChem BioAssay.
